SMN2 splice up – qHTS Assay for Enhancers of SMN2 Splice Variant Expression; 210,000 tested, 2.8% active; Potency, µM (doses to about 46.1 µM), for inactives: at the top dose activity change, positive = activation, hits mostly activators; HEK293 SMN2-luciferase splicing reporter, luminescence, 30-36 h; AID 1458, 2008; also: % of control where 0% means no effect; nearly all actives have a fitted effect of over 55% in size
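HEK293 cells carry an SMN2 […]–luciferase reporter in which exon 7 inclusion puts luciferase in frame. Cells were plated 10-12 h before compound addition, then incubated 30-36 h at 37C. ONE-Glo luminescence was read; sodium butyrate at 4.5 mM final served as control.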
NPC1 promoter act – qHTS Assay for NPC1 Promoter Activators. Huh7 NPC1 promoter luciferase reporter, 24 h. Potency, µM (top dose mostly 9.22 µM), for inactives: top-dose activation, actives largely listed as activators. 320,000 tested, 2.4% active. AID 485313, 2010; also: % of control where 0% means no effect; nearly all actives have a fitted effect of over 60% in size
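Luminescence from an NPC1 promoter-driven luciferase reporter in stably transfected Huh7 cells was measured after 24 h compound treatment at 37 °C, followed by 10 min ambient incubation with luciferase detection reagent.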
p53 reactivation – qHTS assay for re-activators of p53 using a Luc reporter; H1299 p53-A138V BP100-luciferase reporter, luminescence, 24 h; Potency, µM (highest dose often 92.2 µM), for inactives: at the top dose activity change, positive = activation, usual class: activators; 320,000 tested, 0.063% active; AID 504706, 2011; also: % of control where 0% means no effect; nearly all actives have a fitted effect of over 45% in size
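H1299 (p53-null), stable ts p53-A138V + BP100-Luc; 1000 cells/well, Opti-MEM/10% FBS; cpd 4 pt, 1:5; 24 h, 37 deg C, 5% CO2; detection reagent 10 min RT; luminescence.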
FLuc counter – qHTS profiling assay for firefly luciferase inhibitor/activator using purifed enzyme and Km concentrations of substrates (counterscreen for miR-21 project); Luciferin 4-monooxygenase (Photinus pyralis), P08659; purified FLuc, Km substrates, luminescence inhibition; Potency, µM (doses to about 57.5 µM), for inactives: top-dose activity change, negative = inhibition, hits mostly inhibitors; 360,000 tested, 6.9% active; AID 588342, 2011;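 also: plate controls were vehicle for no effect and reference inhibitor for full effect; nearly all actives have a fitted effect of over 55% in size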
Target sequence (P08659 whole entry, looked up): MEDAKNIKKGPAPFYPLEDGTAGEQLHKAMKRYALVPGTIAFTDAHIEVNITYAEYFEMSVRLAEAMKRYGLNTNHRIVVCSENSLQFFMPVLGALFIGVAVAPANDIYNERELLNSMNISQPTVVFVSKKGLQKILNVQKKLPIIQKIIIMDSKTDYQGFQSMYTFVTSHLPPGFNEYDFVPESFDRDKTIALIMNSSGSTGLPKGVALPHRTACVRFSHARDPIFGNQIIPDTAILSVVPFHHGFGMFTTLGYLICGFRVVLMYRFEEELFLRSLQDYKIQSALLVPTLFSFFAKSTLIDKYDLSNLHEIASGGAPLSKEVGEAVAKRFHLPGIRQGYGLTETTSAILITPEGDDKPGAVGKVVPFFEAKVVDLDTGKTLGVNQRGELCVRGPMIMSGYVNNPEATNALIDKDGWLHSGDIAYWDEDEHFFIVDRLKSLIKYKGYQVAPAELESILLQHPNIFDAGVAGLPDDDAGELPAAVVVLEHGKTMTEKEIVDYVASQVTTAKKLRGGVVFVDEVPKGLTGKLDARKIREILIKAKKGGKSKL
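Purified P. pyralis luciferase (10nM final) with 10uM D-luciferin and 10uM ATP (Km levels) in 50mM Tris acetate pH 7.5, 10mM Mg acetate, 0.01% Tween-20, 0.05% BSA; qHTS 6-point titration, ~60 µM downward; luminescence read.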
Rab9 promoter act – qHTS Assay for Rab9 Promoter Activators; 320,000 tested, 2.8% active; Potency, µM (doses to about 9.22 µM), without a hit: top-dose activation, negative = inhibition, actives largely listed as activators; Huh7 Rab9 promoter-luciferase reporter, luminescence, 24 h; also: % of control where 0% means no effect; nearly all actives have a fitted effect of over 60% in size
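Steps: seed 1500 Huh7 Rab9-luc cells per well, rest 2 h at 37 °C; add compound in DMSO; incubate 24 h; add luciferase reagent, 10 min ambient; read luminescence.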
ELG1 genotox – qHTS screen for small molecules that induce genotoxicity in human embryonic kidney (HEK293T) cells expressing luciferase-tagged ELG1; Potency, µM (top dose mostly 46 µM), for inactives: at the highest dose activity change, positive = activation, hits mostly activators; 330,000 tested, 1.3% active; HEK293T ELG1-luciferase reporter, luminescence, 16 h; also: % of control where 0% means no effect; nearly all actives have a fitted effect of over 60% in size
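Genotoxicity was scored as increased ELG1-luciferase reporter signal, measured by ONE-Glo luminescence (30 min, room temperature). Compound or vehicle exposure of the HEK293T reporter cells lasted 16 hr at 37°C.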
* = called active by the depositor; u = inconclusive; x = no result shown; [ ] = another dose, or the depositor's remark. The list is not random: actives were taken first. Their share in the collection is about 7.4%. Calls follow the shape of the dose curve; as a rule, active = well fitted curve in the direction sought with a large enough effect; inconclusive = small, poorly fitted or top-dose-only effect, or another doubt; inactive = no such curve, though single readings can be large; an effect the other way counts as inactive or inconclusive. Potency is read from the fitted curve at half-maximal effect.

SMILES | SMN2 splice up | NPC1 promoter act | p53 reactivation | FLuc counter | Rab9 promoter act | ELG1 genotox
O=C(Nc1ccncc1)c1ccc2c(c1)C(=O)N(CC1CCCO1)C2=O (centres undefined) | -3% | -2% | -6% | -6% | -1% | 2%
C=CCOc1cccc(C2C(C(=O)c3cc4ccccc4o3)=C(O)C(=O)N2c2cc(C)on2)c1 (centres undefined) | x | -3% | u | -1% | -6% | 0%
O=S(=O)(c1ccc(NCc2ccccc2)cc1)N1CCOCC1 | x | -1% | 7% | 2% | -2% | -10%
Cc1ccc(-c2nc3ccccn3c2Nc2ccccc2C)s1 | 26% | x | x | -20% | x | x
COc1ccc(NC(=O)CN2C(=O)CC(c3ccc(C)c(C)c3)=Nc3ccccc32)cc1OC | x | x | x | 13µM* | x | x
CCC(C)c1ccc(OCC(=O)Nc2cccc(-c3nc4ncccc4o3)c2)cc1 (centres undefined) | 3% | x | x | 7.6µM* | x | x
O=C(NNC(=O)c1ccc(Br)o1)c1ccc(NC(=O)c2ccccc2)cc1 | -5% | -3% | -2% | 6% | -4% | 5%
N#C/C(=C\c1cccnc1)c1nc2c(s1)CCCC2 | 13µM* | 3.5µM* | 27% | 12µM* | 4µM* | 16µM*
COC(=O)c1sc(-c2ccc(Cl)cc2)cc1NC(=O)/C=C/C(=O)O | x | 0% | -5% | 9.5µM* | -6% | 2%
NCC[C@H](O)C(=O)N[C@H]1C[C@@H](N)[C@@H](O[C@H]2O[C@@H](CN)[C@@H](O)[C@@H](O)[C@@H]2O)[C@@H](O)[C@@H]1O[C@H]1O[C@@H](CO)[C@@H](O)[C@@H](N)[C@@H]1O | -1%[20.6 µM] | x | x | x | x | x
O=C(CSC1=NCCS1)Nc1ccc2ccccc2c1 | x | 18% | 20% | 17µM* | 18% | 3%
CCOC(=O)Cc1csc(NC(=O)COc2ccc3c(c2)CCC3)n1 | x | -1% | 12% | 12µM* | 0% | 4%
CSCCC(NC(=O)OC(C)(C)C)C(=O)Oc1ccc2c(=O)c(-c3ccc4c(c3)OCCO4)coc2c1 (centres undefined) | 18µM* | 1.4µM* | u | 11µM* | 0.79µM* | u
Clc1cccc(N2CCN(c3ncnc4c3nc3n4CCCC3)CC2)c1 | u | x | x | 19µM* | x | x
O=C(c1ccc(F)cc1)N1CCN(CCc2ccncc2)CC1 | x | x | x | -5% | x | x
O=c1oc2ccccc2nc1/C=C(\O)c1ccccc1 | x | 1% | u | u | 14% | 0%
Cc1cc(-c2ccccc2)nc2cc(C(=O)Nc3ccc(Cl)c(Cl)c3)nn12 | -6% | x | x | 3% | x | x
O=C(Nn1c(O)c(C=C2N=c3ccccc3=N2)sc1=S)c1ccccc1Cl | -3% | -1% | 17% | 15µM* | -1% | -1%
Cc1ccc(N2C(=O)CC(N3CCN(C)CC3)C2=O)cc1 (centres undefined) | -9% | -2% | -1% | -1% | -6% | 0%
COC(=O)[C@@]1(C)CCC[C@@]2(C)c3ccc(O)c(C(C)C)c3CCC21 (some centres undefined) | -33% | x | x | x | x | x
O=C(Cn1c(=O)nc(-c2ccccc2)c2ccccc21)NCc1ccc(Cl)cc1 | x | x | x | 1% | x | x
CCc1ccc2oc(-c3cc(NC(=O)c4cc(OC)c(OC)c(OC)c4)ccc3O)nc2c1 | -7% | x | x | 3.8µM* | x | x
C=CCCCCCC | -1% | x | x | x | x | x
Nc1nc(CSc2ncccn2)nc(Nc2ccccc2)n1 | 14µM* | 4.5µM* | u | 24µM* | 4µM* | u
COc1ccc(CC(=O)NNc2ncnc3c2cnn3-c2ccccc2)cc1 | 2% | -3% | -9% | 1% | -3% | 4%
CCOC(=O)C1(O)Oc2cc(OC)cc(OC)c2C(=O)C1c1ccccc1 (centres undefined) | -4% | x | x | x | x | x
FC(F)(F)c1ccccc1/C=N/N1CCN(Cc2ccccc2)CC1 | 11% | 23% | 19% | 19µM* | 25% | 17%
Cc1ccc(C)c(NC(=O)CCC(=O)N/N=C/c2ccc3c(c2)OCO3)c1 | x | 0% | 3% | 11µM* | -2% | 2%

Assay outcomes: PubChem, National Center for Advancing Translational Sciences (NCATS)
